Screens deposited in PubChem BioAssay by Buhrlage Lab, Dana-Farber Cancer Institute and Novartis Institutes for BioMedical Research (Cambridge, Mass).
A selection: hits, their analogues and other compounds. The true share with any hit is near 11%.
USP30 block: human USP30 deubiquitinase inhibition; Q70CQ3; purified USP30, Ub-rhodamine cleavage fluorescence; inhibition, % at 25 µM; 47,000 tested, 5.3% active; AID 1645860
USP28 inh: inhibitors of human USP28 deubiquitinase. inhibition, % at 25 µM. 47,000 tested, 3% active. purified USP28, Ub-rhodamine cleavage fluorescence, 30 min. AID 1645857
OTUD3 block: human OTUD3 deubiquitinase inhibition | inhibition, % at 25 µM | purified OTUD3, Ub-rhodamine fluorescence, 2 h | Q5T2D3 | AID 1645858 | 47,000 tested, 0.7% active
Target sequence (Q5T2D3 whole entry, looked up): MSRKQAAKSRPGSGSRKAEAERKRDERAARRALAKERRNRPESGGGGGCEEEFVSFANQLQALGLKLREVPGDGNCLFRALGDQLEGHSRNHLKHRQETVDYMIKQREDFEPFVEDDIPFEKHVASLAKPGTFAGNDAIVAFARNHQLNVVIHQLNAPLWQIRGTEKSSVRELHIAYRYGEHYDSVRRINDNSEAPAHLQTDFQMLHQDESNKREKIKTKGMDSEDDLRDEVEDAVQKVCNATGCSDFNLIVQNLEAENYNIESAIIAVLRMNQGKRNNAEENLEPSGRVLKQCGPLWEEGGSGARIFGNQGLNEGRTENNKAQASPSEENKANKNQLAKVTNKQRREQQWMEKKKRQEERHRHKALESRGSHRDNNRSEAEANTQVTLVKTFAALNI
USP17 block: inhibitors of human USP17 deubiquitinase | A8MUK1 | purified USP17, Ub-rhodamine cleavage fluorescence, 3 h | inhibition, % at 50 µM | 47,000 tested, 6.5% active
Starred values were filed as active, the others as inactive; i = inactive; . = not tested or not shown. No stated cut-off is given here; in the data, active means inhibition above about 30%; inactive means the rest.

SMILES	USP30 block	USP28 inh	OTUD3 block	USP17 block
O=C(NCc1noc(-c2ccccc2)n1)c1ccc(-c2noc(C3CC3)n2)cc1	13	28	6	32*
Cc1nc(C2CCN(C(=O)c3cn[nH]c3C)C2)nc2c1CCC(=O)N2Cc1cccc(F)c1 (stereo not drawn)	21	12	11	16
Cc1ccc2cc(CCNC(=O)c3ccccc3Br)c(=O)[nH]c2c1	-14	2	1	48*
Cc1cc2c(cc1S(=O)(=O)N1CCCC(C)C1)OCC(=O)N2 (stereo not drawn)	.	.	-1	41*
Cc1cnnn1-c1ccc(C(=O)Nc2ccc(Cl)cc2)cc1	58*	50*	22	45*
COc1ccc(C(=O)NCCc2c[nH]c3ccccc23)cc1[N+](=O)[O-]	3	39*	10	-11
COc1ccc2nc(Nc3nc(-c4cnc(N5CCOCC5)nc4C)cc(=O)[nH]3)nc(C)c2c1	10	2	2	52*
O=S(=O)(c1cc(F)cc(F)c1)N1CCC(c2nc3ncccc3[nH]2)CC1	5	-30	-1	-11
Cc1cc(C2CN(C(=O)c3noc4c3CCCC4)CCO2)nc(C)n1 (stereo not drawn)	10	5	14	-7
O=C(OC(C(=O)c1c[nH]c2ccccc12)c1ccccc1)c1ccc(OCc2ccccc2)cc1 (stereo not drawn)	-28	-23	-20	-123
COCCN1CCS(=O)(=O)c2c(F)c(N3CCCC3)nc(F)c21	25	14	20	11
CCN(CC)S(=O)(=O)c1cccc(NC(=O)c2ccc(OC(F)(F)F)cc2)c1	18	30*	7	13
O=c1c(-c2nc(-c3ccncc3)no2)cccn1Cc1cc(=O)n2ccccc2n1	-4	-2	-4	-3
COc1cc(N)c(Cl)cc1C(=O)OCC(=O)N1CCC(Cc2ccccc2)CC1	20	15	9	17
Cc1cccc(C(=O)N2CCc3cc(-c4csc(NC(=O)CNc5ccccc5)n4)ccc32)c1	-40	-11	-7	31*
COC(=O)c1ccccc1NC(=O)CSc1nnc(CNc2ccc(F)cc2)n1CC1CCCO1 (stereo not drawn)	6	10	10	90*
c1ccc(CC2CCN(Cc3cccc4ccccc34)CC2)cc1	7	7	15	6
O=C(c1ccccn1)N1CCC[C@@]2(C[C@@H](Oc3ccc(Cl)cc3)CO2)C1	-2	-1	0	11
CCN1CCC2(CC1)OC(=O)C(C)=C2C(=O)NCc1ccc(OC)c(OC)c1	-13	-8	-3	-6
Cc1ccc(Cn2nnc(C(=O)NCc3ccco3)c2-n2cccc2)cc1	-31	58*	11	20
Cc1ccc(CNC(=O)Cn2c(=O)n(-c3ccccc3)c3ncccc32)cc1	-7	4	4	51*
CCOC(=O)N1CCN(S(=O)(=O)c2ccc(C(=O)Nc3ccc(S(N)(=O)=O)cc3)cc2)CC1	18	1	-7	25
CCOC(=O)C1C(c2ccc(Br)cc2)C2(C(=O)c3ccccc3C2=O)C2C=Cc3ccccc3N12 (stereo not drawn)	i	-191	-204	-48
Cc1ccc(-n2ncc3c(O)c(C(=O)Nc4ccccc4F)c(=O)[nH]c32)cc1	19	11	14	11
COc1ccc2c(c1)CCc1c(C(=O)NCc3cccnc3)noc1-2	53*	18	9	47*
SMILES	USP30 block	USP28 inh	OTUD3 block	USP17 block
COc1cccc(CC(=O)N2CCc3nc(C(=O)N4CCCC4)sc3CC2)c1	8	18	8	-3
COc1cccc(NC(=O)C(C)n2cnc3nc(N4CCCCC4)ncc3c2=O)c1 (stereo not drawn)	5	-1	5	2
CC1Oc2ccccc2N(Cc2nc(-c3ccccc3)no2)C1=O (stereo not drawn)	3	7	9	40*
COc1ccc2[nH]c3c(=O)n(Cc4ccncc4)cnc3c2c1	-1	-1	-5	6
COc1ccc(-c2nc(Cn3nnc(C(=O)Nc4ccc(C)cc4C)c3N)c(C)o2)cc1	57*	7	13	29
O=C(NC1CC1)c1ccc2c(=O)n(-c3ccc(F)cc3)cnc2c1	-10	-20	-2	20
CS(=O)(=O)N1CCN(c2ccc(-c3ccccc3)nn2)CC1	6	1	1	2
O=C(Nc1ncc2c(n1)-c1ccccc1CC2)C1CC1	8	-15	-12	56*
CCN(CC)C(=O)CN1CCC(Nc2nc3c(c(=O)[nH]2)CCCC3)CC1	-27	-9	-12	-14
CC1=C(C(=O)Nc2ccccc2C)C(c2ccc(OCc3ccccc3F)cc2)n2ncnc2N1 (stereo not drawn)	19	5	11	62*
COc1ccc(C(=O)Nc2cnc(N3CCCCC3)nc2)cc1	-31	38*	-14	-13
CCn1nc(C(=O)N2CCCC(C)C2)c(=O)c2ccccc21 (stereo not drawn)	-15	-1	-4	-2
